Assay [1] in a line: qHTS Assay for Lipid Storage Modulators (AID 1519; calls by dose curve; as to activity change, negative = inhibition: % is scaled to controls: 0 for no effect and ±100 for the full control effect). The settings on record: Drosophila S3 cells, BODIPY lipid droplet/cell ratio, laser cytometry, cells loaded with oleic acid. The method in brief: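 Cells seeded at 5,000 per well were treated with compounds over a concentration series and loaded with oleic acid (400 uM, as added). Lipid droplet fluorescence (488 nm excitation, 500-530 nm channel) was read by laser-scanning cytometry and normalized to 20 uM Triacsin C.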
(In general: In qHTS, concentration-response curves come from the screen itself.)

Assay [2] can be described thus: Cell Viability - LYMP2-026 (AID 989). Also: nearly all actives have a fitted effect of over 50% in size. Also: potency is read from the fitted curve at half-maximal effect. The method in brief:
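Human lymphoblastoid LYMP2-026 cells, 2500/well, exposed to compound 24 h at 37 C in complete medium. Viability as intracellular ATP by CellTiter-Glo luminescence; AC50 from Hill fits of qHTS concentration-response.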

Assay [3] is described as follows: Cell Viability - LYMP1-002 - Assay at 24 hr (AID 993). Also: potency is read from the fitted curve at half-maximal effect. The method in brief: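 Human lymphoblastoid LYMP1-002 cells (2500/well) treated 24 h at 37 °C; viability as intracellular ATP by CellTiter-Glo luminescence. Tetraoctylammonium bromide as positive control; AC50 from Hill-equation fits of qHTS concentration-response.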
Assay [4] in a line: Cell Viability - LYMP1-002 - Assay at 40 hr (AID 994). Also: nearly all actives have a fitted effect of over 60% in size. Also: potency is read from the fitted curve at half-maximal effect. The method, boiled down:
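LYMP1-002 human lymphoblastoid cells (2500/well, complete medium) were treated with compounds for 40 hr at 37 C. Intracellular ATP was measured by CellTiter-Glo luminescence, and AC50 values came from Hill-equation fits of concentration-response data; tetraoctylammonium bromide was the positive control.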

The target of assay [5] is DNA repair nuclease/redox regulator APEX1 (Homo sapiens) (UniProt P27695). The assay can be described thus: qHTS Validation Assay for Inhibitors of the Human Apurinic/apyrimidinic Endonuclease 1 (APE1) (AID 1705; also: potency is read from the fitted curve at half-maximal effect;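 as to activity change, negative = inhibition: TAMRA fluorescence gain over two minutes as APE1 cuts a quenched THF abasic duplex; % is scaled to controls: 0 for no effect and ±100 for the full control effect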). The method in brief:
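Activity read as rising fluorescence (598 nm emission, 525 nm excitation) from incision of a TAMRA/BHQ-2 duplex carrying a THF abasic site (50 nM). Compound and enzyme sat 15 min at RT before substrate start; signal change between first and third 60-s reads.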

Assay [6] can be described thus: qHTS for differential inhibitors of proliferation of Plasmodium falciparum line 7G8 (AID 1815).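 Also: parasite growth measured after three days of incubation.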 Also: potency is read from the fitted curve at half-maximal effect.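 As to activity change, negative = inhibition: plate controls were vehicle wells for no effect and reference inhibitor wells for full effect.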
Assay [7] in a line: qHTS for differential inhibitors of proliferation of Plasmodium falciparum line GB4 (AID 1816).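 Also: parasite growth measured after 72 h incubation.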 Also: potency is read from the fitted curve at half-maximal effect.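 As to activity change, negative = inhibition: 0% = vehicle DMSO and -100% = reference inhibitor.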 The settings on record: Potency: Plasmodium falciparum GB4 proliferation inhibition.
Assay [8] is described as follows: qHTS for differential inhibitors of proliferation of Plasmodium falciparum line 3D7 (AID 1876). Also: potency is read from the fitted curve at half-maximal effect.
A short description of assay [9]: qHTS for differential inhibitors of proliferation of Plasmodium falciparum line D10 (AID 1877).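 Also: parasites grown with compound for 72 h before DNA staining.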 Also: potency is read from the fitted curve at half-maximal effect.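 As to activity change, negative = inhibition: plate controls were vehicle wells for no effect and reference inhibitor wells for full effect.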
The nature of assay [10]: qHTS for differential inhibitors of proliferation of Plasmodium falciparum line W2 (AID 1883).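 Also: parasites grown with compound for 72 h before lysis and staining.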 Also: potency is read from the fitted curve at half-maximal effect.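 As to activity change, negative = inhibition: 0% = vehicle wells and -100% = control inhibitor wells.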 To be noted: Potency: Plasmodium falciparum W2 proliferation inhibition.
The nature of assay [11]: qHTS for differential inhibitors of proliferation of Plasmodium falciparum line HB3 (AID 1886).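 Also: parasites grown with compound for 72 h before SYBR Green readout.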 Also: potency is read from the fitted curve at half-maximal effect.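 As to activity change, negative = inhibition: plate controls were vehicle for no effect and reference inhibitor for full effect.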 To be noted: Potency: Plasmodium falciparum HB3 proliferation inhibition.
Assay [12] addresses Alpha-galactosidase A (Homo sapiens) (UniProt P06280). The assay can be described thus: Counterscreen for Glucocerebrosidase Inhibitors: qHTS Assay for Human alpha-Galactosidase at pH 4.5 (AID 992). Also: 0% is about no effect. The method, boiled down: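 Concentration-response curves (0.7 nM to 77 uM final) were modeled with the Hill equation to give AC50. Reactions: 2 nM enzyme, 80 uM fluorogenic alpha-galactoside, pH 4.5 citric acid buffer, 20 min, room temperature.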
On the technique in general: Counterscreens check selectivity or assay interference.

In assay [13] the target is alpha-glucosidase (Oryza sativa, rice) (UniProt Q653V4). The assay can be described thus: Counterscreen for Glucocerebrosidase Inhibitors: qHTS Assay for Rice alpha-Glucosidase at pH 5.0 (AID 997).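 Also: 0% = full activity with enzyme and -100% = basal without enzyme.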 The method in brief:
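Rice alpha-glucosidase (4 nM final) with 400 uM 4-methylumbelliferyl-alpha-D-glucopyranoside in citrate buffer pH 5.0, 20 min at room temperature, stopped at pH 10; fluorescence 365/440 nm, compounds 0.7 nM–77 uM, AC50 from Hill fits.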

The nature of assay [14]: Counterscreen for APE1 Inhibitors: Fluorescent Dye Displacement Validation Assay (AID 1707).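 Also: plate controls were ThO with dsDNA and no compound for no effect and ThO without dsDNA for full effect.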 The method, boiled down:
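Assay buffer: Tris-HCl pH7.5 with 50mM NaCl, 2 mM MgCl2, 0.01% Tween-20. Dye 250 nM, duplex 50 nM final. Readout: decrease in ThO endpoint fluorescence, 480 nm excitation, 540 nm emission.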

For assay [15], the target named is Ferritin light chain (Equus caballus) (UniProt P02791). The assay can be described thus: qHTS Validation Assay for Identification of Novel General Anesthetics (AID 2323). Also: % is scaled to controls: 0 for no effect and ±100 for the full control effect. The method, boiled down:
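Competitive displacement of the profluorescent anesthetic 1-AMA (50% saturated, PBS) from 10 uM apoferritin, 10 min, room temperature. Activity is normalized 380/535 nm fluorescence; concentration-response fitted with a four-parameter Hill equation.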

For assay [16], the target named is ATP-dependent DNA helicase Q1 (Homo sapiens) (UniProt P46063). The assay can be described thus: qHTS Validation Assay for Inhibitors of RecQ-Like Dna Helicase 1 (RECQ1) (AID 2353).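 Also: plate controls were DMSO vehicle for no effect and enzyme-free control for full effect.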 The method, boiled down:
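50 nM RECQ1T1 preincubated 15 min with compound in Tris pH 8.0 buffer with MgCl2, DTT, Tween-20 and 2.5 ug/ml poly(dI-dC); started with 200 nM TAMRA/BHQ-2 forked duplex and 2 mM ATP. Unwinding read as fluorescence (525/598 nm), two reads 2 h apart.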

The nature of assay [17]: Cell Viability - LYMP2-024 (AID 988).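 Also: plate controls were DMSO only for no effect and 92 µM tetraoctylammonium bromide for full effect; nearly all actives have a fitted effect of over 60% in size.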 The method in brief:
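Human lymphoblastoid LYMP2-024 cells (2500/well) rested 5 hr, then treated with compound for 24 hr at 37 C in complete medium. Viability was measured as intracellular ATP by CellTiter-Glo luminescence. AC50 values came from Hill-equation fits.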

Assay [18] is described as follows: qHTS Assay for Identification of Small Molecule Inducers of Hypoxia Response (AID 2120; active = well fitted curve in the direction sought with a large enough effect in the signal ratio, with a control signal flat, not every such curve was filed as active; the % refers to the signal ratio; also: 0% is about no effect). The method in brief: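 HRE-bla ME-180 cells in Opti-MEM with 0.5% dialyzed FBS, pre-plated 4-5 h, then compound titration for 17 h at 37 degrees Celsius. CCF4 loaded 2.5 h at room temperature; 460/530 nm ratio gave %Activity and AC50 for induction.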
Setting [19] is: measured here: cell count channel max response.
The mark [20] stands for this setting: measured here: lipid channel max response.

Each structure is given as a SMILES string. Several values for one entry are separate records, joined by “and”; a condition that tells them apart may be missing. Equal entries are not always repeated. Records with an inconclusive call do not appear. Activity calls are given as the source filed them. Unless noted, calls follow the shape of the dose curve; as a rule, active = well fitted curve in the direction sought with a large enough effect; inconclusive = small, poorly fitted or top-dose-only effect, or another doubt; inactive = no such curve, though single readings can be large; an effect the other way counts as inactive or inconclusive.

Sequence of ATP-dependent DNA helicase Q1 (Homo sapiens) (P46063 whole entry, looked up): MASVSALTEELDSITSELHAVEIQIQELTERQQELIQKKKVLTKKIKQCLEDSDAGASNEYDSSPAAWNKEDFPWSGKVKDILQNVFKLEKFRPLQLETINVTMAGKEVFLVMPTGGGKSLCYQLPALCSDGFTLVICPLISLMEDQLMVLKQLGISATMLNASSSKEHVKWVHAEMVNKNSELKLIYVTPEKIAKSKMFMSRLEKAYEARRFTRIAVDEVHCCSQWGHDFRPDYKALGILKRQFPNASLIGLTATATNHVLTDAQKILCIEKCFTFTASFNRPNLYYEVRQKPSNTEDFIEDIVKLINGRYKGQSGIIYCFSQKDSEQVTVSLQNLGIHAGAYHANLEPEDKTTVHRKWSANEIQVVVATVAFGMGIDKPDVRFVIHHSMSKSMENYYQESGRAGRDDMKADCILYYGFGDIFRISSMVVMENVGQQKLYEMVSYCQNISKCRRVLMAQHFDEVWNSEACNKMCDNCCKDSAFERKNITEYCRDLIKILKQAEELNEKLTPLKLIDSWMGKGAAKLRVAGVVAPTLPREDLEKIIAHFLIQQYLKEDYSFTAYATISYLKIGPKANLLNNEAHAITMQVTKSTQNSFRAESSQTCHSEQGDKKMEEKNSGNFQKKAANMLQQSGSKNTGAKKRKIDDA
Sequence of DNA repair nuclease/redox regulator APEX1 (Homo sapiens) (P27695 whole entry, looked up): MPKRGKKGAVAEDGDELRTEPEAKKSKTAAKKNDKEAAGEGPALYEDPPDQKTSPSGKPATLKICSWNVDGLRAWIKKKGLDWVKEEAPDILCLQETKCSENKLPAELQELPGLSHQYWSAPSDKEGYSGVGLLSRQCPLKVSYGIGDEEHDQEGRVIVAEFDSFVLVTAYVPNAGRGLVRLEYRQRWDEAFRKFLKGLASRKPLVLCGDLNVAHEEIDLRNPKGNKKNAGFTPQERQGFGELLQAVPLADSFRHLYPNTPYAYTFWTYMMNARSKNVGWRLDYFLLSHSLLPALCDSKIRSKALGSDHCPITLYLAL
Sequence of Ferritin light chain (Equus caballus) (P02791 2-175 limits assumed): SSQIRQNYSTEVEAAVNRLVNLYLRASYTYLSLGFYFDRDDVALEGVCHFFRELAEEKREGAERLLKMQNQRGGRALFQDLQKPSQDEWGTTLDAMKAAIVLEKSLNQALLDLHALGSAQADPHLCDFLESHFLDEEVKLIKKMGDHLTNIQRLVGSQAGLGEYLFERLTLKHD
Sequence of Alpha-galactosidase A (Homo sapiens) (P06280 whole entry, looked up): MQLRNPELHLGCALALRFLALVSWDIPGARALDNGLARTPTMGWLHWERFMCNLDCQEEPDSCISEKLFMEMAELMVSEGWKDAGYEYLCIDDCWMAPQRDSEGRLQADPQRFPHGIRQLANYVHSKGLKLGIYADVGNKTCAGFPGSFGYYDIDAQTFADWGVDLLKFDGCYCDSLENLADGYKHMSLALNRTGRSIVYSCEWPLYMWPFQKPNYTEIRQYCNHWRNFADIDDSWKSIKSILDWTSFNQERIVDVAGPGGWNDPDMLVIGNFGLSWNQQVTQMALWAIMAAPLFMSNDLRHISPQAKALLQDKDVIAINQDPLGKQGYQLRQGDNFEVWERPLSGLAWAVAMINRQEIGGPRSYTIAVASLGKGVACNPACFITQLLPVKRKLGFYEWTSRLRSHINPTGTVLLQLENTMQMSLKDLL

In the case of `NCC(=O)CCC(=O)O`, the activity change, negative = inhibition in assay [1] (at 57.5 µM (top of the series)) was 1.06% (inactive). Besides, the figures for the max response in [1] (setting [19]) and in assay [1] (setting [20]) were 6.63% and 10.2%, respectively.

In the case of `Nc1ccc(S(=O)(=O)Nc2nccs2)cc1`, the Potency entry in assay [2], in assay [3] and in [4] was “inactive” throughout. Further, the activity change, negative = inhibition is 0.978% (inactive) in assay [1] (at 25.7 µM (top of the series)) and 7.82% (inactive) in assay [1] (at 57.5 µM (top of the series)). For the same compound, the max response in assay [1] (setting [19]) is 0.0037% and 29.7%; in assay [1] (setting [20]) it was 1.28% and 42.1%.

As to `Nc1ccc(S(=O)(=O)Nc2ccc(Cl)nn2)cc1`, the activity change, negative = inhibition in assay [1] (at 25.7 µM (top of the series)) is 0.129% (inactive); in assay [1] (at 57.5 µM (top of the series)) it was 9.01% (inactive). Besides, the max response is 5.02% and 19.5% in [1] (setting [19]); 5.1% and 34.7% in [1] (setting [20]).

Take `C[C@H](N)[C@H](O)c1cccc(O)c1`: the activity change, negative = inhibition in assay [1] (at 25.7 µM (top of the series)) is -0.37% (inactive). Moreover, the max response in [1] (setting [19]) turned out to be 15.1%; in assay [1] (setting [20]), 15%.

With `CCN(CC)CCCC(C)Nc1c2ccc(Cl)cc2nc2ccc(OC)cc12` (stereo not given), in [1] (at 57.5 µM (top of the series)), the activity change, negative = inhibition was 9.16% (inactive) and 1.41% (inactive). Also, the max response was 2.35% and -26.6% in [1] (setting [19]); 14.1% and -23.7% in [1] (setting [20]). The Potency was 15.8 µM (active) in assay [5]; 0.178 µM (active) in assay [6]; 0.0891 µM (active) in [7]; 0.1 µM (active) in assay [8]; 0.0891 µM (active) in assay [9]; 0.0891 µM (active) in assay [10]. For the same compound, the Potency in [11] is 0.0891 µM (active).

Consider `Nc1cc(=O)[nH]c(N)n1`, for which the compound was called inactive in assay [12], in assay [13] and in [15]. The Potency result in assay [5], in [14], in assay [6], in assay [7], in assay [8] and in assay [9] was “inactive” throughout. For the same compound, the Potency result in assay [10], in assay [11] and in assay [16] was “inactive” in each case.

For the compound `Cc1c(O)cccc1C(=O)N[C@@H](CSc1ccccc1)[C@H](O)CN1C[C@H]2CCCC[C@H]2C[C@H]1C(=O)NC(C)(C)C`, the Potency is 50.1 µM (active) in assay [2], 39.8 µM (active) in assay [3] and 31.6 µM (active) in assay [4].

Take `CCCCCCCCCCCCOS(=O)(=O)O`: the result in [17] and in assay [18] was inactive. The Potency result in [2], in assay [3] and in assay [4] was “inactive” throughout.

As to `O=C1c2c(O)cccc2Cc2cccc(O)c21`, the outcome in [17] and in assay [18] was inactive. The Potency result in assay [2], in assay [3] and in assay [4] was “inactive” in each case. Besides, in assay [1] (at 57.5 µM (top of the series)), the activity change, negative = inhibition was 2.53% (inactive). Further, the max response in assay [1] (setting [19]) worked out at 14.4%; in assay [1] (setting [20]), 20.2%.

Consider `C[C@]12CC[C@@H]3c4ccc(O)cc4CC[C@H]3[C@@H]1CCC2=O`, for which the compound was called inactive in assay [12], in [13] and in assay [15]. The Potency result in assay [5], in assay [14] and in assay [16] was “inactive” in each case. The Potency in assay [6] is 3.98 µM (active); in assay [10] it was 11.2 µM (active).

Turning to `NCCNCCNCCNCCN`, the outcome in assay [17] and in [18] was inactive. Also, the Potency entry in assay [2], in assay [3] and in [4] was “inactive” throughout.

Regarding `NC1CCN(c2cccc(Cl)n2)CC1`, the call in assay [12], in assay [13] and in assay [15] was inactive. Besides, the Potency entry in assay [5], in assay [14], in assay [6], in [8], in [9] and in assay [11] was “inactive” throughout. For the same compound, the Potency result in assay [16] was “inactive”. Besides, the Potency in [7] is 12.6 µM (active); in [10], 5.62 µM (active).

(Values after PubChem BioAssay (NCATS).)
